# PubChem BioAssay
# The source made the active and inactive calls. Unless noted, the rule behind the calls is not given here.
# How the values were obtained:
# [1] = compounds altering viability of human ES cells (AID 493140); settings: human embryonic stem cell survival screen; stronger effect = higher value;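 note: cells exposed to compounds for four days before counting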
# [2] = P. berghei load reduction in hepatocytes – cell-based, HepG2, luciferase luminescence, HepG2 viability, primary screen (AID 624349; in the data active = parasite load remaining mostly below about 12%, no sharp cut-off; inactive = mostly above about 10%;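 note: 100% = mean of DMSO negative control wells on the same plate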); settings: P. berghei liver stage in HepG2, luciferase luminescence, concentration not given here; parasite load remaining: stronger effect = lower value; viability: measured here: HepG2 viability without parasites
# [3] = test system: Hepatitis C virus NS3 helicase; experiment: blockers of NS3h binding to ssDNA – biochemical, fluorescence polarization, LOPAC1280 library, primary screen (AID 687035; in the data active = inhibition above about 37%); settings: Purified HCV NS3 helicase, Cy5-dT15 ssDNA binding fluorescence polarization; stronger effect = higher value; concentration not given here
# [4] = compounds altering Cy5-DNA-NS3h complex signal – biochemical, LOPAC1280, artefact control for HCV NS3 helicase inhibitor project (AID 687037); settings: Cy5-DNA-NS3h complex fluorescence interference counterscreen
# [5] = liver-stage malaria parasite load reduction – cell-based, known kinase inhibitor set, luminescence, hepatoma host viability (AID 624392); settings: Plasmodium liver stage in hepatoma cells, luciferase luminescence, concentration not given here; liver cell % of control: measured here: host liver cell viability; parasite % of control: stronger effect = lower value;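 note: infected cells incubated roughly two days before readout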
# [6] = test system: Neuropilin-2 / VEGF-C interaction (human); experiment: small molecules blocking Neuropilin-2/VEGF-C interaction – biochemical, microplate binding format, z-score (AID 743281); settings: microplate NRP2/VEGF-C binding assay; stronger effect = lower value
smiles,measurement,setting,value
C[C@H]1O[C@@H](OC2CC[C@]3(C=O)[C@H]4CC[C@]5(C)[C@@H](C6=CC(=O)OC6)CC[C@@]5(O)[C@@H]4CC[C@]3(O)C2)C[C@H](O)[C@@H]1O (some centres undefined),survival,[1],1.42 (inactive)
COc1ccc(C(=O)OC2C[C@H]3CC[C@@H](C2)N3C)cc1OC (some centres undefined),survival,[1],13.3 (inactive)
same,parasite load remaining,[2],68.2% (inactive)
same,viability,[2],77.3%
CN[C@@H]1CC2(C)OC([C@@H]1OC)n1c3ccccc3c3c4c(c5c6ccccc6n2c5c31)C(=O)NC4 (some centres undefined),survival,[1],0.333 (inactive)
O=P(O)(O)Cc1ccccc1,survival,[1],126 (inactive)
[Cl-].[Cl][Pt].[NH2-].[NH2-].c1ccncc1,inhibition,[3],-3% (inactive)
same,fluorescence ratio (interference),[4],0.9 (inactive)
CC1CCC2(NC1)O[C@H]1C[C@H]3[C@@H]4CC=C5C[C@@H](O)CC[C@]5(C)[C@H]4CC[C@]3(C)[C@H]1[C@@H]2C (some centres undefined),survival,[1],4.83 (inactive)
CC1O[C@@H](O[C@@H]2C=C3CCC4C(CC[C@]5(C)[C@@H](c6ccc(=O)oc6)CC[C@]45O)[C@@]3(C)CC2)C(O)[C@@H](O)[C@H]1O (some centres undefined),survival,[1],2.83 (inactive)
C=CCN1CC[C@]23c4c5ccc(O)c4O[C@@H]2/C(=N\N=C2\CC[C@@]4(O)C6Cc7ccc(O)c8c7[C@@]4(CCN6CC=C)[C@@H]2O8)CC[C@@]3(O)C1C5,inhibition,[3],-6% (inactive)
same,fluorescence ratio (interference),[4],0.9 (inactive)
O=c1cccc2n1CC1CNC[C@@H]2C1,survival,[1],9 (inactive)
same,parasite load remaining,[2],70.3% (inactive)
same,viability,[2],77.8%
N/C(=N\[N+](=O)[O-])N/N=C\c1ccc(-c2cccc([N+](=O)[O-])c2)o1,parasite load remaining,[2],33.3% (inactive)
same,viability,[2],91.9%
C=CCN1CC[C@]23c4c5ccc(O)c4O[C@H]2/C(=N\NC(=O)c2ccccc2)CC[C@@]3(O)[C@H]1C5,inhibition,[3],-6% (inactive)
same,fluorescence ratio (interference),[4],0.9 (inactive)
C=C[C@@H]1CN2CCC1C[C@@H]2[C@H](O)c1ccnc2ccccc12 (some centres undefined),survival,[1],3.33 (inactive)
same,parasite load remaining,[2],71% (inactive)
same,viability,[2],77.6%
O=C1Nc2ccc3ncsc3c2/C1=C/c1cnc[nH]1,parasite load remaining,[2],86.4% (inactive)
same,viability,[2],77.5%
CN(C(Cc1ccc(OOSOc2cccc3cnccc23)cc1)C(=O)N1CCN(c2ccccc2)CC1)S(=O)(=O)c1cccc2cnccc12 (centres undefined),parasite load remaining,[2],43.1% (inactive)
same,viability,[2],153%
CCN(CC)C(=O)N[C@@H]1CC2c3cccc4[nH]cc(c34)CC2N(C)C1 (some centres undefined),survival,[1],2.5 (inactive)
CN1C2CCC1CC(OC1c3ccccc3CCc3ccccc31)C2 (centres undefined),survival,[1],0.75 (inactive)
CCN1C[C@]2(C)CC[C@H](OC)[C@]34C2[C@H](OC(C)=O)C2(OCO[C@@]25CC(OC)C2C[C@]3(O)C5[C@H]2OC)[C@@H]14 (some centres undefined),survival,[1],5 (inactive)
CC1CC[C@]2(NC1)O[C@H]1C[C@H]3[C@@H]4CC[C@H]5C[C@@H](O)CC[C@]5(C)[C@H]4CC[C@]3(C)[C@H]1[C@@H]2C (some centres undefined),survival,[1],5.67 (inactive)
same,parasite load remaining,[2],77.7% (inactive)
same,viability,[2],73.9%
COC1=C[C@H]2C3=C([C@H]2C1=O)[C@@H](NC(C)=O)CCc1cc(OC)c(OC)c(OC)c13,survival,[1],13.2 (inactive)
same,parasite load remaining,[2],78.4% (inactive)
same,viability,[2],74.3%
NS(=O)(=O)c1ccc(-c2ccc(C=C3C(=O)NC(=S)NC3=O)o2)cc1,liver cell % of control,[5],102%
same,parasite % of control,[5],96.9% (inactive)
CCCCCCCCCCCCCCC[C@@H](O)[C@@H](N)COP(=O)(O)O,survival,[1],93.8 (inactive)
O=C1NC(=O)C(=Cc2ccc(-c3ccc(F)cc3O)o2)C(=O)N1,liver cell % of control,[5],100%
same,parasite % of control,[5],87.6% (inactive)
O=S(=O)(c1c(O)c(Cl)cc(Cl)c1Cl)c1c(O)c(Cl)cc(Cl)c1Cl,parasite load remaining,[2],27.4% (inactive)
same,viability,[2],70.9%
CNS(=O)(=O)c1ccc(-c2ccc(C=C3C(=O)NC(=O)NC3=O)o2)cc1,liver cell % of control,[5],99.7%
same,parasite % of control,[5],111% (inactive)
NS(=O)(=O)c1ccc(-c2ccc(C=C3C(=O)NC(=O)NC3=O)o2)cc1,liver cell % of control,[5],104%
same,parasite % of control,[5],97.7% (inactive)
CCN1C[C@]2(COC)CC[C@H](O)C34C5C[C@@H]6C(OC)C[C@@](O)(C5[C@H]6OC(C)=O)[C@@H](CC32)[C@@H]14 (some centres undefined),survival,[1],21.1 (inactive)
CC[C@@H]1/C=C\C=C\C[C@H](C)[C@@H](O)[C@@H](C)C(=O)[C@H](C)[C@@H](O)[C@H](C)C(=O)[C@H](C)[C@@H](O)[C@H](C)/C=C/C(=O)O[C@H]2[C@@H](C)[C@@H](CC1)O[C@@]1(CC[C@@H](C)[C@@H](C[C@H](C)O)O1)[C@@H]2C,outcome,[6],inactive
CN1C2CC(=O)CC1C(O)C2 (centres undefined),survival,[1],4.08 (inactive)
O=C1NC(=O)C(=Cc2ccc(-c3ccc(S(=O)(=O)N4CCOCC4)cc3)o2)C(=O)N1,liver cell % of control,[5],98.4%
same,parasite % of control,[5],98.3% (inactive)
CC1(C)C(C=C(Br)Br)C1C(=O)OC(C#N)c1cccc(Oc2ccccc2)c1 (centres undefined),survival,[1],82.3 (inactive)
C[C@@H](N)[C@H](O)c1ccccc1,survival,[1],4.42 (inactive)
same,parasite load remaining,[2],62.7% (inactive)
same,viability,[2],76%
O=C1NC(=O)C(=Cc2ccc(-c3ccc([N+](=O)[O-])cc3)o2)C(=O)N1,liver cell % of control,[5],98%
same,parasite % of control,[5],117% (inactive)
NC(N)=NOCC[C@@H](N)C(=O)O,survival,[1],14.8 (inactive)
same,parasite load remaining,[2],70.5% (inactive)
same,viability,[2],75.6%
CN1C2CCC1CC(O)C2 (centres undefined),survival,[1],7.58 (inactive)
same,parasite load remaining,[2],64% (inactive)
same,viability,[2],69.9%
O=C1NC(=O)C(=Cc2ccc(-c3ccc(Cl)cc3)o2)C(=O)N1,liver cell % of control,[5],87%
same,parasite % of control,[5],167% (inactive)
CCN(CC)C(=O)N[C@H]1C[C@@H]2c3cccc4[nH]cc(c34)C[C@H]2N(C)C1,survival,[1],6 (inactive)
CC(=O)OC(C)C(C)C(=O)OC[C@]12C(C)[C@H]3O[C@@H]1C[C@]1(C)C(=CCC4[C@@]5(C)CCC(OC6O[C@H](C(=O)O)[C@H](O[C@H]7O[C@@H](CO)[C@@H](O)[C@@H](O)[C@@H]7O)[C@H](O)[C@H]6O[C@@H]6OO[C@@H](O)[C@H](O)[C@@H]6O)[C@](C)(CO)C5CC[C@]41C)[C@@H]2CC3(C)C (some centres undefined),survival,[1],2.17 (inactive)
CC(=O)O[C@@H]1CC(O[C@@H]2C(C)OC(O[C@@H]3C(C)OC(OC4CC[C@@]5(C)[C@H](CC[C@]6(C)[C@]5(C)C[C@@H](O)[C@]5(C)[C@@H](C7=CC(=O)OC7)CC[C@@]56O)C4)C[C@H]3O)C[C@H]2O)OC(C)[C@H]1OC1OC(CO)[C@@H](O)[C@@H](O)[C@@H]1O (some centres undefined),survival,[1],0.333 (inactive)
CC(C)C1C(=O)N2CCCC2C2(O)OC(NC(=O)C3CC4c5cccc6[nH]cc(c56)CC4N(C)C3)(C(C)C)C(=O)N12 (centres undefined),survival,[1],8 (inactive)
